HCMV antiviral: qHTS Assay for inhibitors of the human cytomegalovirus (HCMV); HFF cells, HCMV-luciferase reporter, 72 h; hits give low values; activity change, negative = inhibition, % at 57.5 µM; 4.5% of 410,000 active; in the data active = activity change below about -60%; inconclusive = no clear call, values can overlap the other calls; inactive = above about -39%; note: % is set by controls: 0 for no effect and ±100 for the full control effect
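Two-dose cell screen: HFF monolayers treated with compounds and infected with luciferase-expressing HCMV at 1 PFU/cell, 72 h at 37C, then lysed for luciferase measurement.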
HCV inh: qHTS Assay for Inhibitors of Hepatitis C Virus (HCV). AID 651820, 2012. Potency, µM (doses to about 41.8 µM), inactives show at the highest dose activity change, negative = inhibition, actives largely listed as inhibitors. Huh7.5.1 HCVcc-Cre infection, luciferase reporter, 44 h. 3.4% of 340,000 active; active = well fitted inhibition curve with a large enough effect; inconclusive = small, poorly fitted or top-dose-only effect, or another doubt; inactive = no such curve, though single readings can be large or run the other way; note: potency is the fitted concentration of half-maximal effect; % is set by controls: 0 for no effect and ±100 for the full control effect
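HCVcc-Cre virus at an moi near 0.5 was added right after compound to cells cultured 4 h from seeding (1,000 cells/well). Luciferase activity was determined 44 h later, 15 min after substrate addition at RT.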
MARV entry inh: qHTS for inhibitors of binding or entry into cells for Marburg Virus; Marburg virus pseudotyped entry inhibition, cell reporter; 1.8% of 300,000 active; Potency, µM (highest dose often 37.8 µM), inactives show top-dose activity change, negative = inhibition, hits mostly inhibitors; calls by dose curve; tested in HEK293 cells; note: potency is the fitted concentration of half-maximal effect; % is set by controls: 0 for no effect and ±100 for the full control effect
Lassa entry inh: qHTS for Inhibitors of binding or entry into cells for Lassa Virus; Potency, µM (top dose mostly 37.9 µM), without a hit: at the top dose activity change, negative = inhibition, usual class: inhibitors; Lassa virus pseudotype entry inhibition, cell reporter; 1.2% of 300,000 active; AID 540256, 2011; calls by dose curve; tested in HEK293 cells; note: potency is the fitted concentration of half-maximal effect; % is set by controls: 0 for no effect and ±100 for the full control effect; nearly all actives have a fitted effect of over 50% in size
FMDV inh: High Throughput Screening for Foot and Mouth Disease Virus Antivirals | 1.2% of 410,000 active | Potency, µM (series often up to 57.9 µM), for the others: at the top dose activity change, negative = inhibition, hits mostly inhibitors | AID 1159524, 2015 | FMDV antiviral cell-based qHTS; calls by dose curve; tested in HEK293T cells; note: read-out not given here; potency is the fitted concentration of half-maximal effect; % is set by controls: 0 for no effect and ±100 for the full control effect; nearly all actives have a fitted effect of over 45% in size
SARS PLpro yeast: qHTS of Yeast-based Assay for SARS-CoV PLP. Potency, µM (highest dose often 32.9 µM), for the others: at the highest dose activity, positive = growth rescue, usual class: activators. S. cerevisiae expressing SARS-CoV PLpro, growth rescue. 0.19% of 330,000 active; calls by dose curve; note: potency is the fitted concentration of half-maximal effect; 0% is about no effect; nearly all actives have a fitted effect of over 55% in size
Active calls of the source: *; ? = inconclusive; . = not tested or not shown; [ ] = dose if it differs, or a comment. This is a sample that favours compounds with a hit; in the whole collection about 8% have one here.

SMILES | HCMV antiviral | HCV inh | MARV entry inh | Lassa entry inh | FMDV inh | SARS PLpro yeast
CNS(=O)(=O)c1cccc(C(=O)OCC(=O)NC(C)CCc2ccccc2)c1 (stereo not given) | -2 | 11% | . | . | -3% | -4%
CCN(CC)CCn1c2ccccc2c2cnc(N)c(C#N)c21 | -98* | 10µM* | 11µM* | ? | -19% | 5%
Cc1cc(C(=O)NCC2CCC3(CCN(Cc4cccc(F)c4F)CC3)O2)n(C)n1 (stereo not given) | . | . | . | . | -29% | .
COc1ccccc1-n1cnc2c(c1=O)c1nc3ccccc3nc1n2CCc1ccccc1 | ? | 4% | 20% | 17% | -28% | -11%
CCOC(=O)COc1cccc2c(=O)n(CC(=O)NCc3ccccc3)ccc12 | -70* | -5% | . | . | -10% | 1%
COC[C@@H]1OC(=O)c2coc3c2[C@]1(C)C1=C(C3=O)[C@H]2CCC(=O)[C@]2(C)C[C@@H]1OC(C)=O | . | . | -11% | . | . | .
COc1ccc(CN2C(=O)C(n3ccc4ccccc43)c3cc(Cl)ccc32)cc1 (stereo not given) | -84* | . | . | . | . | .
COc1cc(OC)cc(C(=O)Nc2ccc3nc4c(c(Nc5ccc(OC)c(OC)c5)c3c2)CCCC4)c1 | -105* | . | 2.5µM* | ? | ? | .
CCNc1ccc(Br)cc(C(=O)/C=C/c2ccc3c(c2)OCO3)c1=O | 37 | 11% | -2% | -26% | ? | -8%
CCCCCCc1cc2cc(C(=O)OCC)c(=O)oc2cc1O | -4 | -8% | . | . | -17% | 1%
COCCn1c(CNC(=O)c2ccccc2C)nc2cccnc21 | -19 | . | . | 0%[46.1 µM] | -13% | .
CCOc1ccc(NS(=O)(=O)c2ccc3c(c2)N(C(C)=O)CCS3)cc1 | -65* | ? | . | . | -11% | ?
Cc1cc(C)c(NC(=O)CN2C(=O)c3cccnc3Oc3ccc(C)cc32)c(C)c1 | -10 | . | . | 23%[46.1 µM] | -17% | .
COc1ccc(/C=C/C(=O)Nc2cccc(F)c2)cc1S(=O)(=O)N1CCOCC1 | ? | 10µM* | ? | 5.6µM* | 35µM* | 0%
Nc1ccc(Oc2ccccc2-c2ccccc2)cc1 | -82* | -6% | 5.6µM* | 5.6µM* | 7.9µM* | .
CC(=O)Oc1cc(-c2coc3cc(OC(C)=O)c(OC(C)=O)c(OC(C)=O)c3c2=O)cc(OC(C)=O)c1OC(C)=O | . | . | . | . | 7% | .
Cc1cc(NNC(=O)c2cccc(C(F)(F)F)c2)nc2c1c(C)nn2C | ? | 4.5µM* | . | . | ? | 0%
CS(=O)(=O)c1ccc(Cl)c(NC(=O)CNC(=O)c2ccc3c(c2)OCO3)c1 | -61* | 7% | 0%[46.1 µM] | -27%[46.1 µM] | 9% | 4%
CCC(=O)N1c2ccc(S(=O)(=O)N3CCC(C)CC3)cc2CC1C (stereo not given) | 25 | . | 12%[46.1 µM] | -15%[46.1 µM] | -1% | .
CNc1ccc(Br)cc(C(=O)/C=C/c2cccc(OC)c2)c1=O | -85* | 11µM* | ? | ? | ? | -10%
COc1ccccc1NC(=S)NC(=O)c1ccc(-c2ccc(Cl)cc2)o1 | -63* | ? | -15% | -22% | . | 1%
Cc1cc(C)c(-c2csc(-c3cc4ccccc4oc3=O)n2)cc1C | 7 | . | -15%[46.1 µM] | -6%[46.1 µM] | 3% | .
Cc1cccc(CSCCNC(=O)CN(c2ccccc2)S(=O)(=O)N(C)C)c1 | 6 | . | 16%[46.1 µM] | 7%[46.1 µM] | -21% | .
Cn1ccc2cc(-c3ccc4ncnc(NCc5cccc(F)c5)c4c3)ccc21 | . | . | . | . | . | -1%
COc1ccc(-c2noc(N3CCC(C(=O)Nc4ccc(F)cc4)CC3)n2)cc1 | -31 | -3% | . | . | -22% | -2%
SMILES | HCMV antiviral | HCV inh | MARV entry inh | Lassa entry inh | FMDV inh | SARS PLpro yeast
COc1ccc(OCC(=O)Nc2ccc(N3CCN(C(=O)c4ccccc4)CC3)c(Cl)c2)cc1 | ? | ? | ? | ? | 11µM* | 9%
COc1ccc(C(=O)C2CCCN(Cc3cc(Cl)ccc3O)C2)c(OC)c1 (stereo not given) | -26 | 11µM* | ? | ? | ? | 5%
COc1ccccc1N(C)S(=O)(=O)c1ccc(C(=O)N(C)Cc2ccc(OC(F)F)cc2)cc1 | -39 | 4µM* | 11µM* | ? | 35µM* | 5%
CCCCCCCCn1cnc2c(N)c(C)c(C)cc21 | -13 | 1.6µM* | ? | ? | -28% | -4%
COc1ccc(O)c(C(=O)N2CCC3(CC2)c2ccccc2[C@@H](NC(=O)c2ccccn2)[C@@H]3OC)c1 | . | . | . | . | 21% | .
CCOC(=O)c1c(NC(=O)CNC2CCCCC2)sc(C)c1C | 10 | 10µM* | ? | -20%[46.1 µM] | -16% | 1%
COc1ccc(CCNC(=O)C(=O)NCCC2CCCCN2S(=O)(=O)c2cccs2)cc1 (stereo not given) | -30 | ? | -17% | ? | 32µM* | -3%
CCCCN(c1ccccc1)S(=O)(=O)c1ccc2c(c1)CC(C)N2C(=O)C1CC1 (stereo not given) | -21 | . | . | ? | -14% | .
COc1cc(Br)ccc1C1C(C(=O)Nc2ccc(C)cc2C)=C(C)Nc2nnnn21 (stereo not given) | ? | . | -18%[46.1 µM] | ? | -12% | .
O=C(Nc1nc2c(ccc3ccccc32)s1)c1ccco1 | 83 | 25µM* | 15µM* | ? | 0% | -21%
COc1ccc(S(=O)(=O)N2CCCCCC2)cc1NC(=O)Cc1cc(OC)c(OC)c(OC)c1 | 2 | -10% | ? | -2% | -14% | 16%
Cc1cccc(N2CCN(C(=O)CCNS(=O)(=O)c3ccc4c(c3)CCC(=O)N4)CC2)c1C | ? | ? | ? | 6.5µM* | -7% | 3%
CC(Sc1ccccc1)C(=O)N1CCN(S(=O)(=O)c2ccccc2C(F)(F)F)CC1 (stereo not given) | . | 2% | 2% | -6% | ? | -2%
O=C(Cn1c(=O)c2sccc2n(CC(=O)Nc2ccc(Cl)cc2Cl)c1=O)NCCc1ccccc1 | -7 | . | 2%[46.1 µM] | 2%[46.1 µM] | -12% | .
COc1cc(/C=N/Nc2nc(C)nc3c2cnn3-c2ccccc2)ccc1O | -34 | 11µM* | 11µM* | ? | -1% | 0%
Cc1ccc(NC(=O)Nc2nnc(-c3ccncc3)s2)cc1C | -92* | ? | . | . | ? | 0%

Screening results: PubChem, National Center for Advancing Translational Sciences (NCATS)
